# Experimental data: PMC7862700, “An all-to-all approach to the identification of sequence-specific readers for epigenetic DNA modifications on cytosine”
# Tests used:
# Experiment in all cases: DAPPL (digital affinity profiling via proximity ligation, sequencing); 10 mM Tris-HCl pH 7.5, 50 mM NaCl, 1 mM DTT, 4% glycerol, room temperature, 30 min; GST-TFs on glutathione beads, 16-mer random dsDNA library, 0.1% formaldehyde crosslink after washing; high values mean tight binding
# FLI1 = biological target: T1, FLI1 (Homo sapiens, UniProt Q01543 1-452); conditions: protein: recombinant; tags: N-terminal GST; dsDNA, one strand shown
# T1 sequence: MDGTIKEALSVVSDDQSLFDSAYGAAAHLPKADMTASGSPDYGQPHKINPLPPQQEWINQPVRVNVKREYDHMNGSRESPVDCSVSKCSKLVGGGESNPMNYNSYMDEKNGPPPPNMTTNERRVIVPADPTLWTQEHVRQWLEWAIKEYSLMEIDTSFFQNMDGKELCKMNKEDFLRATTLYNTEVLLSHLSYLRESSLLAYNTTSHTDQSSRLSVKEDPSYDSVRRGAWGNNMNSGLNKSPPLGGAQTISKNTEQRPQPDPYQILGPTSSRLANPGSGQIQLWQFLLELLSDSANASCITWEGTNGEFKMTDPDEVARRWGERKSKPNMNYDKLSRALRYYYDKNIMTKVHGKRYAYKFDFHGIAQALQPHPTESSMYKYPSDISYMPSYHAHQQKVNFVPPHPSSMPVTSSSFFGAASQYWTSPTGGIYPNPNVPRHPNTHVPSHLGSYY
# Method in brief: (§1)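 The binding signal reported is, for every hexamer, its read frequency for a factor over its read frequency for the tag-only sample. Reads came from pools of yeast-expressed, GST-fused human transcription factors on glutathione beads, barcoded with DNA and mixed with that sample, which were incubated with 200 nmole of a random double-stranded 16-mer DNA library in Tris/NaCl/DTT/glycerol buffer at room temperature for 30 min. After washing, the pools were crosslinked with 0.1% formaldehyde, proximity-ligated with BsaI/T4 ligase for 1 h at 37 °C, PCR-amplified and sequenced on an Illumina NextSeq500.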
# ELK1 = biological target: T2, ELK1 (Homo sapiens, UniProt P19419 1-428); conditions: protein: recombinant; tags: N-terminal GST; dsDNA, one strand shown
# T2 sequence: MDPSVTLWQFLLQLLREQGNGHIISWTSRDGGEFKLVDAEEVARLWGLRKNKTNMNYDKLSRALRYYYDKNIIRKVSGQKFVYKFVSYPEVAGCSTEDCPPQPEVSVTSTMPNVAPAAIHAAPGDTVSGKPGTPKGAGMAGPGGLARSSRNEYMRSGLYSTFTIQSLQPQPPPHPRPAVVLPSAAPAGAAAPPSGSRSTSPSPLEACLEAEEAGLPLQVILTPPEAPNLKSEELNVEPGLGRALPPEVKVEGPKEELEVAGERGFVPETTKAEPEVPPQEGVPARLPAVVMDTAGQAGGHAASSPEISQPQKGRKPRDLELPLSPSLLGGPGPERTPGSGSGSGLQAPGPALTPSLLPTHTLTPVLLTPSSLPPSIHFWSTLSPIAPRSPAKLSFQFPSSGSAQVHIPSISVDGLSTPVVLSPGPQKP
# Method in brief: as §1
# GABPA = biological target: T3, GABPA (Homo sapiens, UniProt Q06546 1-454); conditions: protein: recombinant; tags: N-terminal GST; dsDNA, one strand shown
# T3 sequence: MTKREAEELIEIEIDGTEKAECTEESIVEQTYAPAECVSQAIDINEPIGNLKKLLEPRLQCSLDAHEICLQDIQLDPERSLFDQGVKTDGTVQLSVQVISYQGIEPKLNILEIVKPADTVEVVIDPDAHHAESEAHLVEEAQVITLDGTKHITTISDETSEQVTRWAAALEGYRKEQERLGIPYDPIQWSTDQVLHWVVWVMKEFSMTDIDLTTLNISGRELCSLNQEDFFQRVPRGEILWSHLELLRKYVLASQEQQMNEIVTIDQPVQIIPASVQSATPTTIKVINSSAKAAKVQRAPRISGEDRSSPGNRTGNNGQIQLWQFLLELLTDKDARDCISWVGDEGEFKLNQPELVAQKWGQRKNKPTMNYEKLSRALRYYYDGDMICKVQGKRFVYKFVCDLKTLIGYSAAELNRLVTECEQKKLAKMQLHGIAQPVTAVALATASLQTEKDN
# Method in brief: as §1
# ERG = biological target: T4, ERG (Homo sapiens, UniProt P11308 1-479); conditions: protein: recombinant; tags: N-terminal GST; dsDNA, one strand shown
# T4 sequence: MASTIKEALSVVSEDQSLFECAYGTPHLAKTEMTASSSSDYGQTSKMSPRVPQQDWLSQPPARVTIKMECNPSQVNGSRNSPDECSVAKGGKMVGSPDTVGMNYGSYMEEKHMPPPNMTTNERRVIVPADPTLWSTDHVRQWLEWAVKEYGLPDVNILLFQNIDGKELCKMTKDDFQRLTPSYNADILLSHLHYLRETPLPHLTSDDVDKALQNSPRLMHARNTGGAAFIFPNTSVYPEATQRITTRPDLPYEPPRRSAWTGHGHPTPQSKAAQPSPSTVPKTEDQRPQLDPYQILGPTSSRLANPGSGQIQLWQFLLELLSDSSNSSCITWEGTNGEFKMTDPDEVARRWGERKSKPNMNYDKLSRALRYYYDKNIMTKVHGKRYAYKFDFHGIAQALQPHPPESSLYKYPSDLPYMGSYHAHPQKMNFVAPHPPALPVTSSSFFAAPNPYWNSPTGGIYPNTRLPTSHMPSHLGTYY
# Method in brief: as §1
# ELF1 = ELF1 (Homo sapiens, UniProt P32519 1-619); conditions: protein: recombinant; tags: N-terminal GST; dsDNA, one strand shown
# Chain of ELF1 (P32519 whole entry): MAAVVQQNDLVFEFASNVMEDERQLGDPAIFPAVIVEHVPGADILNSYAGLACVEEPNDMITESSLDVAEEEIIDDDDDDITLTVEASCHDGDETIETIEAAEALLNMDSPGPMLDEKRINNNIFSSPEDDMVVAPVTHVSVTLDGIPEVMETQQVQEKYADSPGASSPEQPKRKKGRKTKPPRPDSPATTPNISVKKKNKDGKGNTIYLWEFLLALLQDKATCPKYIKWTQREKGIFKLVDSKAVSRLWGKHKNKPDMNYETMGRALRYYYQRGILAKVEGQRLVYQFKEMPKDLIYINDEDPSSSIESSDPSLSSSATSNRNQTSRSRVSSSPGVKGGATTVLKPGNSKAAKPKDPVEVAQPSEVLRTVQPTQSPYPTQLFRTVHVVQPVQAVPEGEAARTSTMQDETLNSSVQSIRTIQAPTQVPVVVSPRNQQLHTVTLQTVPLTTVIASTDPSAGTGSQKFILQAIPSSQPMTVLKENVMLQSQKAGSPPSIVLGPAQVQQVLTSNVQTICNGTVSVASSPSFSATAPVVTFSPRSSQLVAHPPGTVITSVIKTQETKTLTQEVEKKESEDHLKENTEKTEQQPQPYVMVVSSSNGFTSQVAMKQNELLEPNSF
# Method in brief: as §1
# EHF = biological target: T5, EHF (Homo sapiens, UniProt Q9NZC4 1-300); conditions: protein: recombinant; tags: N-terminal GST; dsDNA, one strand shown
# T5 sequence: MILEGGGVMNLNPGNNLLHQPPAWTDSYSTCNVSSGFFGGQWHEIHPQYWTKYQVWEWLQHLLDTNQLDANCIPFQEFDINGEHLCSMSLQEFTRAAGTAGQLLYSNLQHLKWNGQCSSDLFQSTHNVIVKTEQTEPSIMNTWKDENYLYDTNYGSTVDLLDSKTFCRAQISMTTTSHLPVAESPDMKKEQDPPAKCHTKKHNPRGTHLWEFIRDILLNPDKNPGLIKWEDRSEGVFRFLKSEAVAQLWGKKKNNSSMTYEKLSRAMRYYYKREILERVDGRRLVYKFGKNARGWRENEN
# Method in brief: as §1
# SPI1 = SPI1 (Homo sapiens, UniProt P17947 1-270); conditions: protein: recombinant; tags: N-terminal GST; dsDNA, one strand shown
# Method in brief: as §1
# SPIB = SPIB (Homo sapiens, UniProt Q01892 1-262); conditions: protein: recombinant; tags: N-terminal GST; dsDNA, one strand shown
# Chain of SPIB (Q01892 whole entry): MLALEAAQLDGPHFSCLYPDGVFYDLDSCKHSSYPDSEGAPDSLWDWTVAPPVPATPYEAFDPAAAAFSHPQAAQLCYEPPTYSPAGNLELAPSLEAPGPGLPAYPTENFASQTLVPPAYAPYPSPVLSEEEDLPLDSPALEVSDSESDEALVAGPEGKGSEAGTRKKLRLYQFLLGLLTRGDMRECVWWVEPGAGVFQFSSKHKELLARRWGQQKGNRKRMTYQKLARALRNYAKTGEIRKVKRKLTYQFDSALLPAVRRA
# Method in brief: as §1
# ELK3 = biological target: T6, ELK3 (Homo sapiens, UniProt P41970 1-407); conditions: protein: recombinant; tags: N-terminal GST; dsDNA, one strand shown
# T6 sequence: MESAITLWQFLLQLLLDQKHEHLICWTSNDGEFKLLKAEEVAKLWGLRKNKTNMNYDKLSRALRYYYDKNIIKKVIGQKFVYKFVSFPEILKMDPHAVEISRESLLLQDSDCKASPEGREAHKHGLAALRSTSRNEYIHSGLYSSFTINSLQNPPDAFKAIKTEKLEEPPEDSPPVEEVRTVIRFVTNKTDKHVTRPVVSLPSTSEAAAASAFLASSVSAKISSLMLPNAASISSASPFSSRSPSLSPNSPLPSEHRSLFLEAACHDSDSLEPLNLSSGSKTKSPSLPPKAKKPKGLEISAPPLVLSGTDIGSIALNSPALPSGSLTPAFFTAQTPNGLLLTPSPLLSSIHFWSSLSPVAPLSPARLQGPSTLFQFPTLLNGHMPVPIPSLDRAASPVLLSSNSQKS
# Method in brief: as §1
# FEV = biological target: T7, FEV (Homo sapiens, UniProt Q99581 1-238); conditions: protein: recombinant; tags: N-terminal GST; dsDNA, one strand shown
# T7 sequence: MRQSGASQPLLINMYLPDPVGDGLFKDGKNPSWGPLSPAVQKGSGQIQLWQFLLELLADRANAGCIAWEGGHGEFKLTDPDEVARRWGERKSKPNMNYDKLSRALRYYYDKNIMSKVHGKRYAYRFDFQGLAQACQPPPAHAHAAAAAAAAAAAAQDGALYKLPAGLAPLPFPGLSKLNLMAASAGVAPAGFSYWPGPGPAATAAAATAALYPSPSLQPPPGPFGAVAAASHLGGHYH
# Method in brief: as §1
# ETV5 = ETV5 (Homo sapiens, UniProt P41161 1-510); conditions: protein: recombinant; tags: N-terminal GST; dsDNA, one strand shown
# Chain of ETV5 (P41161 whole entry): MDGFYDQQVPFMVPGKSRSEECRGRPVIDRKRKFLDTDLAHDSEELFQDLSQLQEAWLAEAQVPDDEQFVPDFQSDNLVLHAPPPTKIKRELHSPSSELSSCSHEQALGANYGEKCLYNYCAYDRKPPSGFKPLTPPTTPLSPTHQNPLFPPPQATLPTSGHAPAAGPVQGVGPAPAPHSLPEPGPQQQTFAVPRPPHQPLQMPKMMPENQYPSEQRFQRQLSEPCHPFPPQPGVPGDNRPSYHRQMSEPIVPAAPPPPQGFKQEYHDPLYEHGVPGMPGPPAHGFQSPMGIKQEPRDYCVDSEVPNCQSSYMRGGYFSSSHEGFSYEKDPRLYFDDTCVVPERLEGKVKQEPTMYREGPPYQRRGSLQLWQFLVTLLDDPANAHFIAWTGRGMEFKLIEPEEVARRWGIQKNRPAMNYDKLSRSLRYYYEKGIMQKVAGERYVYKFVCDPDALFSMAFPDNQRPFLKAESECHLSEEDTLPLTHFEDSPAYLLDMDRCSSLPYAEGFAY
# Method in brief: as §1
# HSF1 = HSF1 (Homo sapiens, UniProt Q00613 1-529); conditions: protein: recombinant; tags: N-terminal GST; chain copies: 3; dsDNA, one strand shown
# Chain of HSF1 (Q00613 whole entry): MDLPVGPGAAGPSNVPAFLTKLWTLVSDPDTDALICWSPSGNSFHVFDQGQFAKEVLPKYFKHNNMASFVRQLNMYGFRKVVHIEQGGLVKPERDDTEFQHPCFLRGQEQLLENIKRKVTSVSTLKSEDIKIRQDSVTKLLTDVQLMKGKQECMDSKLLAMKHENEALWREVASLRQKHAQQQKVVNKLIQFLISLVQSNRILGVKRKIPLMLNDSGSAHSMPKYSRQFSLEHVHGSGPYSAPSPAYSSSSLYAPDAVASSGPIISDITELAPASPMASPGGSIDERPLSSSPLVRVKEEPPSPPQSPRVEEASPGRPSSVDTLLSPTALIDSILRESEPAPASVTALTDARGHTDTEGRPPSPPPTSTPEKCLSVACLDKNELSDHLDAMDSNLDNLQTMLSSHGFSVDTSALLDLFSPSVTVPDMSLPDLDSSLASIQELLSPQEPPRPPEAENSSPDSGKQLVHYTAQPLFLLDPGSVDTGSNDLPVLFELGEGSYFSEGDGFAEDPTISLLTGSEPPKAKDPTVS
# Method in brief: as §1
# SPIC = biological target: T8, SPIC (Homo sapiens, UniProt Q8N5J4 1-248); conditions: protein: recombinant; tags: N-terminal GST; dsDNA, one strand shown
# T8 sequence: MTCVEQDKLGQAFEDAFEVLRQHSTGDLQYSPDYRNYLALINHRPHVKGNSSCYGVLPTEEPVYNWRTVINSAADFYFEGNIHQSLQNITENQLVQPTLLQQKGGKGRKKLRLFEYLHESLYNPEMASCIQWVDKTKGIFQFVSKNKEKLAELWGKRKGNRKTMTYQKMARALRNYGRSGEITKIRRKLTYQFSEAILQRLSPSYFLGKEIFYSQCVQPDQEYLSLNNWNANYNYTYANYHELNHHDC
# Method in brief: as §1
# ELF4 = ELF4 (Homo sapiens, UniProt Q99607 1-663); conditions: protein: recombinant; tags: N-terminal GST; dsDNA, one strand shown
# Chain of ELF4 (Q99607 whole entry): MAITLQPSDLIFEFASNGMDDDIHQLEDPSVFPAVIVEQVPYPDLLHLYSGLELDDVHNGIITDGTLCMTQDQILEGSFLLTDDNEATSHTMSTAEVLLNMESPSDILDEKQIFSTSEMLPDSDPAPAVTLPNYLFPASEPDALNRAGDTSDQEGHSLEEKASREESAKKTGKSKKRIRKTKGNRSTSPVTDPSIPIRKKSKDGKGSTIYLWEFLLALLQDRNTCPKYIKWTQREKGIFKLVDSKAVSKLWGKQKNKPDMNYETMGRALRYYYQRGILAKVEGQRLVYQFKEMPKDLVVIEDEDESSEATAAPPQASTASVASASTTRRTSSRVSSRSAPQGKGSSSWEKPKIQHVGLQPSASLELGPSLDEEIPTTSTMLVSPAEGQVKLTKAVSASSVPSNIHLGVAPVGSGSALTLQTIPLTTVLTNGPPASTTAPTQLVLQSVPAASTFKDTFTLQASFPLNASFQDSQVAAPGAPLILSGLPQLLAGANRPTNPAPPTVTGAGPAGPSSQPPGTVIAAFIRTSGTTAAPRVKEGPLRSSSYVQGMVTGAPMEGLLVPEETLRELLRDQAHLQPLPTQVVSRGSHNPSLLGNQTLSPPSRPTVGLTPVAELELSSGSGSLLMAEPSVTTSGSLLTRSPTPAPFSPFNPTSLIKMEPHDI
# Method in brief: as §1
# ELK4 = biological target: T9, ELK4 (Homo sapiens, UniProt P28324-2 1-405); conditions: protein: recombinant; tags: N-terminal GST; dsDNA, one strand shown
# T9 sequence: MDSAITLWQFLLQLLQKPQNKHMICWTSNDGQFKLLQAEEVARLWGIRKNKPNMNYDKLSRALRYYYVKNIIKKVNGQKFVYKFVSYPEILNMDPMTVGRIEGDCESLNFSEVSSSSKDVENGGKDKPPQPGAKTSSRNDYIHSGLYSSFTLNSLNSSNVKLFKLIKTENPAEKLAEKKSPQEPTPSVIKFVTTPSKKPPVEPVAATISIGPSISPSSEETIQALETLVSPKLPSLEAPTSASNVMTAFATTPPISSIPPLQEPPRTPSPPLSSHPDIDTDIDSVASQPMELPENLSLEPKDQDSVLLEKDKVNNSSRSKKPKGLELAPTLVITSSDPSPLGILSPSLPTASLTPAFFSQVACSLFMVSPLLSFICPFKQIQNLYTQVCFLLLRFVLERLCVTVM
# Method in brief: as §1
# ETV2 = biological target: T10, ETV2 (Homo sapiens, UniProt O00321 1-342); conditions: protein: recombinant; tags: N-terminal GST; dsDNA, one strand shown
# T10 sequence: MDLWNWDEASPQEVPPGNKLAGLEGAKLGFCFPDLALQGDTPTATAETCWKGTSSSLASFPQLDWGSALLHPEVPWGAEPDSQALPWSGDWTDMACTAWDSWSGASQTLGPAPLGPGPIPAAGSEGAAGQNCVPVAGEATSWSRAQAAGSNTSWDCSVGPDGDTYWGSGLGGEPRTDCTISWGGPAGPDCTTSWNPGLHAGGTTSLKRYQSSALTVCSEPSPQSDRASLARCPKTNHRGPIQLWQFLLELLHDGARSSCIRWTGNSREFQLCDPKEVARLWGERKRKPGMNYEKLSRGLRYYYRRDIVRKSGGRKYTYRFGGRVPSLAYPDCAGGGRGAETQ
# Method in brief: as §1
# ELF3 = biological target: T11, ELF3 (Homo sapiens, UniProt P78545 1-371); conditions: protein: recombinant; tags: N-terminal GST; dsDNA, one strand shown
# T11 sequence: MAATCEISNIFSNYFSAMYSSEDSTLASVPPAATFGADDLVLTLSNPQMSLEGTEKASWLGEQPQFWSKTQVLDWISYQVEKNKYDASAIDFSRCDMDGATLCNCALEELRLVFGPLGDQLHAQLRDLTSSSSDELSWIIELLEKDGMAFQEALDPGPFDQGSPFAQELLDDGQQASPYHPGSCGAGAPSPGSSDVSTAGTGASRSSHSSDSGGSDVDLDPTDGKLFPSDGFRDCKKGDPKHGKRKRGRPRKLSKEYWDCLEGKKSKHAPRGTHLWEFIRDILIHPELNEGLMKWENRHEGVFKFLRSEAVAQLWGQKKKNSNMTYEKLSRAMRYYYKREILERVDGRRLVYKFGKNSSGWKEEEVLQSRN
# Method in brief: as §1
# ETV1 = ETV1 (Homo sapiens, UniProt P50549 1-477); conditions: protein: recombinant; tags: N-terminal GST; dsDNA, one strand shown
# Chain of ETV1 (P50549 whole entry): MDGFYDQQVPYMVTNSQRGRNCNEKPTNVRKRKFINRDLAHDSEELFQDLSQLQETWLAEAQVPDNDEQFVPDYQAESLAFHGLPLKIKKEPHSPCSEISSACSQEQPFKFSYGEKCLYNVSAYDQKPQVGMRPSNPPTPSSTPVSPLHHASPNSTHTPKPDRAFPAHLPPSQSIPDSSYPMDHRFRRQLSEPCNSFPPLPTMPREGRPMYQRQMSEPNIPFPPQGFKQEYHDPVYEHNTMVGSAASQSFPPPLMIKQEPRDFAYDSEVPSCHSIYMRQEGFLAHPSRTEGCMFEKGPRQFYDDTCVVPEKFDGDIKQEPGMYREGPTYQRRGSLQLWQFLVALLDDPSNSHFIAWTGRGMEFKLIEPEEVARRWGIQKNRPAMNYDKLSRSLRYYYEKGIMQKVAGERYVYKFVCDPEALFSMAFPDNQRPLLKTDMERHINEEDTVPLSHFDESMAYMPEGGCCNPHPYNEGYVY
# Method in brief: as §1
sequence,measurement,setting,value
TAGGAA,binding signal,FLI1,"1.07 fold enrichment (6-mer frequency, TF over GST control)"
same,binding signal,ELK1,"1 fold enrichment (6-mer frequency, TF over GST control)"
same,binding signal,GABPA,"1.04 fold enrichment (6-mer frequency, TF over GST control)"
same,binding signal,ERG,"1.17 fold enrichment (6-mer frequency, TF over GST control)"
same,binding signal,ELF1,"1.03 fold enrichment (6-mer frequency, TF over GST control)"
same,binding signal,EHF,"1.25 fold enrichment (6-mer frequency, TF over GST control)"
same,binding signal,SPI1,"1.23 fold enrichment (6-mer frequency, TF over GST control)"
same,binding signal,SPIB,"1.28 fold enrichment (6-mer frequency, TF over GST control)"
same,binding signal,ELK3,"1.03 fold enrichment (6-mer frequency, TF over GST control)"
same,binding signal,FEV,"1.06 fold enrichment (6-mer frequency, TF over GST control)"
same,binding signal,ETV5,"1.19 fold enrichment (6-mer frequency, TF over GST control)"
same,binding signal,HSF1,"1.11 fold enrichment (6-mer frequency, TF over GST control)"
same,binding signal,SPIC,"1.27 fold enrichment (6-mer frequency, TF over GST control)"
same,binding signal,ELF4,"1.09 fold enrichment (6-mer frequency, TF over GST control)"
same,binding signal,ELK4,"1.01 fold enrichment (6-mer frequency, TF over GST control)"
same,binding signal,ETV2,"1.2 fold enrichment (6-mer frequency, TF over GST control)"
same,binding signal,ELF3,"1.2 fold enrichment (6-mer frequency, TF over GST control)"
same,binding signal,ETV1,"1.13 fold enrichment (6-mer frequency, TF over GST control)"
